Bioassay records (PubChem BioAssay)
Sampled rows, rich in hits. Any-hit rate of the full collection: about 0.66%.
Rango dissoc inh: qHTS Assay for Inhibitors of RanGTP induced Rango (Ran-regulated importin-beta cargo) - Importin beta complex dissociation; AID 540253, 2011; 340,000 compounds, 0.071% hits; Potency, µM (doses to about 46.1 µM); Snurportin-1 (Homo sapiens) + GTP-binding nuclear protein Ran (Homo sapiens) + Importin …; Biochemical FRET Rango-importin beta, RanGTP-induced dissociation; note: nearly all actives have a fitted effect of over 45% in size
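Compounds sat 5 min at room temperature with 0.1 uM Rango biosensor plus 0.25 uM importin beta, then FRET pre-read. RanGTP-RCC1 (0.6 uM Ran, 2mM GTP, 0.2 uM RCC1) added for 45 min, and the CFP/YFP post-read measured blocked complex dissociation.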
gsp agonist: qHTS for Agonist of gsp, the Etiologic Mutation Responsible for Fibrous Dysplasia/McCune-Albright Syndrome: qHTS; gsp mutant cells, cAMP HTRF, 30 min; Potency, µM (top dose mostly 76.9 µM), actives largely listed as activators; 340,000 compounds, 0.13% hits; AID 624287, 2012; active = well fitted activation curve with a large enough effect; inconclusive = small, poorly fitted or top-dose-only effect, or another doubt; inactive = no such curve, though single readings can be large or run the other way; cell line not stated here;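 note: phosphodiesterase inhibitor Ro 20-1724 added with compounds to block cAMP breakdown; nearly all actives have a fitted effect of over 60% in size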
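Cells in DMEM/10% FBS with G418 were pretreated with compounds in DMSO plus […] (300 uM stock) for 30 min at 37C. cAMP was measured by HTRF (cAMP-d2 plus anti-cAMP antibody-K) after 30 min at room temperature.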
gsp antagonist: qHTS for Antagonists of gsp, the Etiologic Mutation Responsible for Fibrous Dysplasia/McCune-Albright Syndrome: qHTS; gsp-mutant cells, cAMP HTRF, 30 min; Potency, µM (titrated, usually from 76.9 µM), hits mostly inhibitors; 340,000 compounds, 0.4% hits; calls by dose curve; cell line not stated here;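 note: intracellular cAMP measured with PDE inhibitor Ro 20-1724 present during compound exposure; nearly all actives have a fitted effect of over 65% in size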
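Measurement of cellular cAMP by homogeneous time-resolved fluorescence following a 30 min compound exposure at 37C. The PDE inhibitor […] was present throughout; the assay buffer was DPBS with 0.05% BSA and 0.005% Tween 20.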
Rango complex inh: qHTS Assay for Inhibitors of Rango (Ran-regulated importin-beta cargo) - Importin beta complex formation. Importin subunit beta-1 (Homo sapiens), Q14974. Rango CFP/YFP FRET sensor + importin beta, 45 min. Potency, µM (series often up to 92.2 µM). 340,000 compounds, 0.031% hits. AID 540263, 2011; note: nearly all actives have a fitted effect of over 15% in size
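FRET biosensor Rango (snurportin 1 IBB between N-terminal EYFP and C-terminal Cerulean), 50 nM in PBS/1 mM DTT/0.02% Tween-20/0.1% BSA, preincubated 5 min RT with compound; 0.125 microM importin beta added, 45 min RT, CFP/YFP FRET ratio read.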
Hits are given with their value; [ ] = another dose, or the depositor's remark. Unless noted, calls come from the whole dose curve.

CC(C)C[C@@H](CO)NS(=O)(=O)c1c(F)cccc1F was read as Rango dissoc inh inactive, gsp antagonist inactive and Rango complex inh inactive.
CCN1CCN(C(=O)c2ccc(CS(=O)(=O)Cc3ccccc3Cl)o2)CC1 was read as gsp agonist inactive.
Cc1cc(C)n2c(SCC(=O)Nc3cc(C)on3)nnc2n1 was read as Rango dissoc inh inactive, gsp agonist 22µM, gsp antagonist inactive and Rango complex inh inactive.
Screening N#C/C(=C(/O)C(Cl)(Cl)Cl)c1nc2ccccc2[nH]1 returned Rango dissoc inh inactive, gsp agonist inactive, gsp antagonist 28.2µM and Rango complex inh inconclusive.
C/C(O)=C(/C#N)c1nc2ccccc2[nH]1 was read as Rango dissoc inh inactive, gsp agonist inactive, gsp antagonist inactive and Rango complex inh inactive.
Screening COc1ccccc1NC(=O)c1ccccc1Oc1ccccc1 returned Rango dissoc inh inactive, gsp agonist inactive, gsp antagonist 5.6µM and Rango complex inh inactive.
Screening Cc1ccc(NC(=O)CNc2ccc(Cl)c(Cl)c2)cc1S(=O)(=O)N(C)C returned Rango dissoc inh inactive, gsp agonist inactive, gsp antagonist 39.8µM and Rango complex inh inactive.
`COc1ccc(CN2C(=O)C(CC(=O)NCC3CCCCC3)CC(C(=O)N3CCOCC3)=C2C)cc1` (stereo not drawn) gave gsp agonist inactive.
Screening O=C(NCc1ccco1)/C(=C/c1ccc(C(F)(F)F)cc1)c1nc2ccccc2[nH]1 returned Rango dissoc inh 18µM, gsp agonist inactive, gsp antagonist inactive and Rango complex inh inconclusive.
Screening Cc1nnc(NC(=O)CCCCCN2C(=O)C3C4C=CC(C4)C3C2=O)s1 (stereo not drawn) returned Rango dissoc inh inactive, gsp agonist inactive, gsp antagonist 50.1µM and Rango complex inh inactive.
Screening CCOC(=O)C1(CCCc2ccccc2)CCN(C(=O)c2n[nH]c(CC)c2C)CC1 returned gsp agonist inactive.
Screening Cc1ccc(S(=O)(=O)N2CCCC2CNC(=O)C(=O)NCc2ccc3c(c2)OCO3)cc1 (stereo not drawn) returned gsp agonist inactive.
For Cc1ccc(-c2nnc(N3CCN(c4ccccn4)CC3)c3ccccc23)cc1 the results were Rango dissoc inh inactive, gsp agonist inactive[15.4 µM], gsp antagonist 40µM and Rango complex inh inactive.
For COc1cc(/C=C/C(=O)OCC(=O)Nc2ccc3[nH]c(=O)[nH]c3c2)ccc1OC(F)F the results were gsp agonist inactive.
`Cc1ccccc1NC(=O)/C=C/c1ccc([N+](=O)[O-])s1` gave Rango dissoc inh 0.651µM[inhibitor], gsp agonist inactive, gsp antagonist inactive and Rango complex inh inconclusive.
For Cc1cc(=O)[nH]c(SCC(=O)Nc2cccc(S(=O)(=O)N3CCOCC3)c2)n1 the results were Rango dissoc inh inactive, gsp agonist 16µM, gsp antagonist inactive and Rango complex inh inactive.
For COc1cccc(NC(=O)Nc2nc(SC(C)(C)C)ns2)c1 the results were Rango dissoc inh inactive, gsp agonist inactive, gsp antagonist 40µM and Rango complex inh inactive.
`CC(CNC(=O)c1cc(COc2ccc3ncccc3c2)on1)c1ccccc1` (stereo not drawn) gave Rango dissoc inh inactive, gsp agonist inactive, gsp antagonist 31.6µM and Rango complex inh inactive.
For COc1ccc(NC(=O)N2CCC(c3ccccc3)C2)c(OC)c1 (stereo not drawn) the results were Rango dissoc inh inactive, gsp agonist inactive, gsp antagonist 50µM and Rango complex inh inactive.
COc1ccc(CCNC(=O)Cn2c(=O)n(-c3cc(F)ccc3F)c(=O)c3sccc32)cc1OC was read as Rango dissoc inh inactive, gsp agonist inactive, gsp antagonist 32µM and Rango complex inh inactive.
Screening O=C(NC1CCCc2c1cnn2-c1ccccc1F)c1ccncc1 (stereo not drawn) returned gsp agonist inactive.
CC(=O)Nc1ccc(Nc2nnc(-c3ccc(C)c(S(N)(=O)=O)c3)c3ccccc23)cc1 was read as Rango dissoc inh inconclusive, gsp agonist inactive[15.4 µM], gsp antagonist inactive and Rango complex inh inactive.
NC(=O)c1ccccc1NC(=O)CSC1=NCCS1 was read as Rango dissoc inh inactive, gsp agonist inactive, gsp antagonist inactive and Rango complex inh inactive.
